An excerpt weighted towards active compounds, which were near 1.1% of everything screened.
HTR5A ag ctr: HTR5A agonism, opioid heterodimer counter-screen | P47898 | HTR5A agonist assay, luminescence, cell-based | activation, % at 9.3 µM | actives 0.61% (n = 340,000) | AID 504692; in the data active = activation mostly above about 9.5%, no sharp cut-off; inactive = mostly below about 7.6%;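 note: 0% = cells with vehicle only and 100% = reference agonist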
Target sequence (P47898 whole entry, looked up): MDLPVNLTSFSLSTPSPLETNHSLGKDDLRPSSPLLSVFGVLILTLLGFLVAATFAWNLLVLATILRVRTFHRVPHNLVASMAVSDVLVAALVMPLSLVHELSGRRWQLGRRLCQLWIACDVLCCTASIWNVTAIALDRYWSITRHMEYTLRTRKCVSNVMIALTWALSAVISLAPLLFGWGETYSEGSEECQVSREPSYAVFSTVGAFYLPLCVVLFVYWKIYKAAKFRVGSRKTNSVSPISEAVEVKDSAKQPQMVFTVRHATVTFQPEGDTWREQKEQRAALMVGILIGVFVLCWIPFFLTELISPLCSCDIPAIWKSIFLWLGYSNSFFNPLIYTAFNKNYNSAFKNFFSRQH
HTR5A inv ctr: HTR5A inverse agonism, opioid heterodimer counter-screen | actives 0.083% (n = 340,000) | HTR5A cell line, luminescence | inhibition, % at 9.3 µM; in the data active = inhibition mostly above about 23%, no sharp cut-off; inactive = mostly below about 18%;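 note: 0% = cells with DMSO and 100% = no-cell wells with DMSO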
MOR-DOR ag: OPRM1-OPRD1 heterodimerization agonism | activation, % at 9.3 µM | P35372+P41143 | cells, luminescence | AID 504326 | actives 0.3% (n = 340,000); in the data active = activation above about 18%;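 note: 0% = vehicle-treated cells and 100% = reference agonist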
MOR-DOR inv ag: inverse agonist of human OPRM1-OPRD1 heterodimerization. cell-based MOR-DOR heterodimer luminescence, inverse agonism. inhibition, % at 9.3 µM. actives 0.21% (n = 340,000). AID 504357; in the data active = inhibition above about 22%, passing the limit was not always enough;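 note: 0% = cells with DMSO and 100% = wells without cells with DMSO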
Numbers without * were called inactive.

SMILES	HTR5A ag ctr	HTR5A inv ctr	MOR-DOR ag	MOR-DOR inv ag
COc1ccc2ncc(S(=O)(=O)c3ccccc3)c(N3CCN(c4ccccc4)CC3)c2c1	8	33	2	-8
CCN(CC(=O)Nc1ccc(NC(C)=O)cc1)C(=O)COc1ccc(C(=O)c2ccccc2)cc1	-3	10	0	1
Cn1c(SCC(N)=O)nnc1C1CCN(C(=O)NCc2ccccc2)CC1	0	-10	1	-6
COc1ccc(CN2C(=O)C(C)Nc3ncnc(N4CCN(c5ccccn5)CC4)c32)cc1 (configuration not stated)	-22	63*	-12	70*
CC(C)(C)OC(=O)N1CCCC1C(=O)N1CCc2ccccc21 (configuration not stated)	0	1	-1	4
Cc1noc(C)c1Cc1ccc(O)cc1	14*	-4	-3	17
O=C(Nc1ccc(N2CCCCC2)c(C(=O)O)c1)c1ccco1	10*	-22	2	-12
COc1ccccc1C1CCN(C(=O)c2cnn(-c3ccccc3)c2C)CC1	12*	-1	1	-3
COc1cc2[nH]c(=S)nc(Nc3ccc(NC(C)=O)cc3)c2cc1OC	-2	3	-2	12
CCCCc1nc2cc(C(=O)NCc3nccn3CC)ccc2o1	2	-4	0	1
O=C(N/N=C/c1c[nH]c2ccccc12)c1cc(-c2ccc(-c3ccccc3)cc2)n[nH]1	12*	-21	4	-19
CC(=O)Oc1ccc(C(c2ccc(OC(C)=O)cc2)c2ccccn2)cc1	34*	-120	58*	-313
O=C(NCCCN1C(=O)c2ccccc2C1=O)OCc1ccccc1	-4	17	-1	3
Cc1ccc(S(=O)(=O)NCc2ccc(C(=O)N3CCN(c4ccc([N+](=O)[O-])cc4)CC3)cc2)cc1	11*	0	4	-20
Cc1ccc(/C=N\NC(=O)c2cc(OCC(F)(F)F)ccc2OCC(F)(F)F)cc1	15*	-48	28*	-128
CC(NC(=O)c1ccc2ccccc2n1)c1ccccc1 (configuration not stated)	5	-53	0	-2
COc1ccc(C(CNC(=O)C2CC2)N(C)C)cc1 (configuration not stated)	-5	12	-1	4
COc1cccc2oc(-c3ccco3)cc(=O)c12	9	-25	-1	6
CC1Oc2ccccc2N(CC(=O)Nc2ccc(F)cc2)C1=O (configuration not stated)	11*	-40	-3	13
C=CCn1c(SCC(=O)c2c(N)n(CCC)c(=O)n(C)c2=O)nc2sc(CC)cc2c1=O	-5	10	-2	9
CC(C(=O)Nc1ccccc1)N1CCN(c2ccccn2)CC1 (configuration not stated)	0	1	-2	11
CCOc1ccc(Nc2nc(N)nc(CCl)n2)cc1	90*	-166	68*	-343
Cc1cccc(NC(=O)c2cc(-c3cccnc3)nc3c(C)cccc23)n1	11*	-9	8	-45
Nc1c(C(=O)CSc2nc(-c3ccccc3)cs2)c(=O)[nH]c(=O)n1C1CC1	-2	-4	-1	4
CCOC(=O)N1CCN(C(=O)CSC2=NS(=O)(=O)c3cc(Cl)ccc3N2)CC1	1	3	-1	4
SMILES	HTR5A ag ctr	HTR5A inv ctr	MOR-DOR ag	MOR-DOR inv ag
O=C1N[C@@H](c2ccccc2)COC(=O)[C@@H](Cc2ccc(F)cc2)CC/C=C/C[C@@H]1CC(=O)N(CCO)Cc1ccccc1	-1	5	-2	9
CNCCCCOc1ccccc1-c1ccccc1	9.9*	11	0	0
Cc1ccc(C)n1-c1sc2c(c1C#N)CCC(C)C2 (configuration not stated)	13*	1	9	-49
COc1ccccc1C(=O)OCC(=O)NC(C)CCc1ccccc1 (configuration not stated)	13*	-46	-4	19
N/C(=N\OC(=O)c1ccc2ccccc2c1)c1ccncc1	5	-14	12	-85
CCn1c(SCC(=O)Nc2ccc3c(c2)oc2ccccc23)nnc1-c1ccc(N)cc1	11*	-21	14	-80
COc1ccccc1N/C=C(\C#N)c1nc2ccccc2[nH]1	13*	-36	4	-27
CC(C)(C)Nc1nc(Cl)nc(N(C#N)CN2C(=O)c3ccccc3S2(=O)=O)n1	-11	-16	-1	4
COc1ccc(C(=S)N2CCOCC2)cc1OC(=O)c1ccc([N+](=O)[O-])cc1	-3	7	3	-26
Oc1ccccc1/C=N/NC(=S)NCCc1ccccc1	10*	-38	5	-23
COc1cc(C2CC(c3cccs3)=NN2C(=O)CCl)ccc1OC(F)F (configuration not stated)	59*	-144	74*	-414
